# In ChEMBL document CHEMBL2218924, “A broad activity screen in support of a chemogenomic map for kinase signalling research and drug discovery” (Biochem J, 2013):
# What was measured:
# [1] = molecular target: Serine/threonine-protein kinase SIK1 (Homo sapiens) (UniProt P57059); details: at 10 µM
# [2] = molecular target: SRSF protein kinase 1 (Homo sapiens) (UniProt Q96SB4); details: at 1 µM
# [3] = molecular target: SRSF protein kinase 1 (Homo sapiens) (UniProt Q96SB4); details: at 10 µM
# [4] = molecular target: SRSF protein kinase 2 (Homo sapiens) (UniProt P78362); details: at 1 µM
# Chain of SRSF protein kinase 2 (Homo sapiens) (P78362 whole entry, looked up): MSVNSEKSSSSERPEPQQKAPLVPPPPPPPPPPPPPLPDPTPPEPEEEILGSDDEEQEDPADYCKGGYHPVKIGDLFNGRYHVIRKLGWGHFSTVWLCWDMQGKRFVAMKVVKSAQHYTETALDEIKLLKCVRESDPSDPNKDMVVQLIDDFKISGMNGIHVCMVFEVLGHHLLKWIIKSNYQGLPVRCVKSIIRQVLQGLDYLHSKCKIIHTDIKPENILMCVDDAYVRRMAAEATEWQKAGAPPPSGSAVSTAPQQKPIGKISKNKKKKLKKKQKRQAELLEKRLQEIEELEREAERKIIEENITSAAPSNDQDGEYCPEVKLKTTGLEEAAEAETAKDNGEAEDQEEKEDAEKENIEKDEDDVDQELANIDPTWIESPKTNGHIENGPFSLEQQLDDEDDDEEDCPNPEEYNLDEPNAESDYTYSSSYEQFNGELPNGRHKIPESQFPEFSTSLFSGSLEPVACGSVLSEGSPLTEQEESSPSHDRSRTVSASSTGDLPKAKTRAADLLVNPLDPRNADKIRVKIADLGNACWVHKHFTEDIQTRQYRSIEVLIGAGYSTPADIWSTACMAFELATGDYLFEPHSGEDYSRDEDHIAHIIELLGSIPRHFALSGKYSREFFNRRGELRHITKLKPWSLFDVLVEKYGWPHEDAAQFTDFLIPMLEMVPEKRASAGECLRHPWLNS
# [5] = molecular target: SRSF protein kinase 2 (Homo sapiens) (UniProt P78362); details: at 10 µM
# [6] = molecular target: Serine/threonine-protein kinase 33 (Homo sapiens) (UniProt Q9BYT3); details: at 1 µM
# Chain of Serine/threonine-protein kinase 33 (Homo sapiens) (Q9BYT3 whole entry, looked up): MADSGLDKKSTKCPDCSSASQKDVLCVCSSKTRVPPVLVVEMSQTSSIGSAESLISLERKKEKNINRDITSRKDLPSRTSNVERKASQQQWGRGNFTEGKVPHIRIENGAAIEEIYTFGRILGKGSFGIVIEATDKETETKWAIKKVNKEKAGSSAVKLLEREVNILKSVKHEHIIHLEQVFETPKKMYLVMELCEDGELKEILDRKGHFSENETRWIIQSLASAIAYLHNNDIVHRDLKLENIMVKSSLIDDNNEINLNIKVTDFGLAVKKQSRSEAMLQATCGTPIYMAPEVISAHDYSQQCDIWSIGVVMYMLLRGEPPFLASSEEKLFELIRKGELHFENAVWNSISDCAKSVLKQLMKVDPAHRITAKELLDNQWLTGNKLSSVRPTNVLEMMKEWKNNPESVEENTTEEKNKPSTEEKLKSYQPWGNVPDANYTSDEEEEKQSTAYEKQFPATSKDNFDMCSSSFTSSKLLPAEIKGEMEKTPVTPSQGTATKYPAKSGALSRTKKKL
# [7] = molecular target: Serine/threonine-protein kinase 33 (Homo sapiens) (UniProt Q9BYT3); details: at 10 µM
# [8] = molecular target: T1, Mitogen-activated protein kinase kinase kinase 7 (Homo sapiens) (UniProt O43318); details: at 1 µM
# T1 sequence (whole entry): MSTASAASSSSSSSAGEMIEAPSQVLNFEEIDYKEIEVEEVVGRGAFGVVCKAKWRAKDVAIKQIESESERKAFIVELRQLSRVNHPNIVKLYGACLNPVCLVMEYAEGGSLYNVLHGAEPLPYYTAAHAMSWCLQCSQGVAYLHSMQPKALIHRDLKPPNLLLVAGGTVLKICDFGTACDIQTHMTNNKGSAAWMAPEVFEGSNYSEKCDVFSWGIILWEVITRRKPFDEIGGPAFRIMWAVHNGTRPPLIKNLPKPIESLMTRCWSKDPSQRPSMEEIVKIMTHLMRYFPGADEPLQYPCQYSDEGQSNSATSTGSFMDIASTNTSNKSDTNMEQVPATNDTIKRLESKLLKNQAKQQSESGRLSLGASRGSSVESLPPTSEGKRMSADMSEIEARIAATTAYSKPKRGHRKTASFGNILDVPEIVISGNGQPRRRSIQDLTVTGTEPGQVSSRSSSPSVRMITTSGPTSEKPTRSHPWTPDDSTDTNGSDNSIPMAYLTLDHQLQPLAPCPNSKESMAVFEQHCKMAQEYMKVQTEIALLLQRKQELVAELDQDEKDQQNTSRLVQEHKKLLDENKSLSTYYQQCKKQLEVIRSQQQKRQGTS
# [9] = molecular target: T1, Mitogen-activated protein kinase kinase kinase 7 (Homo sapiens); details: at 10 µM
# [10] = molecular target: T2, Serine/threonine-protein kinase TAO1 (Homo sapiens) (UniProt Q7L7X3); details: at 1 µM
# T2 sequence (whole entry): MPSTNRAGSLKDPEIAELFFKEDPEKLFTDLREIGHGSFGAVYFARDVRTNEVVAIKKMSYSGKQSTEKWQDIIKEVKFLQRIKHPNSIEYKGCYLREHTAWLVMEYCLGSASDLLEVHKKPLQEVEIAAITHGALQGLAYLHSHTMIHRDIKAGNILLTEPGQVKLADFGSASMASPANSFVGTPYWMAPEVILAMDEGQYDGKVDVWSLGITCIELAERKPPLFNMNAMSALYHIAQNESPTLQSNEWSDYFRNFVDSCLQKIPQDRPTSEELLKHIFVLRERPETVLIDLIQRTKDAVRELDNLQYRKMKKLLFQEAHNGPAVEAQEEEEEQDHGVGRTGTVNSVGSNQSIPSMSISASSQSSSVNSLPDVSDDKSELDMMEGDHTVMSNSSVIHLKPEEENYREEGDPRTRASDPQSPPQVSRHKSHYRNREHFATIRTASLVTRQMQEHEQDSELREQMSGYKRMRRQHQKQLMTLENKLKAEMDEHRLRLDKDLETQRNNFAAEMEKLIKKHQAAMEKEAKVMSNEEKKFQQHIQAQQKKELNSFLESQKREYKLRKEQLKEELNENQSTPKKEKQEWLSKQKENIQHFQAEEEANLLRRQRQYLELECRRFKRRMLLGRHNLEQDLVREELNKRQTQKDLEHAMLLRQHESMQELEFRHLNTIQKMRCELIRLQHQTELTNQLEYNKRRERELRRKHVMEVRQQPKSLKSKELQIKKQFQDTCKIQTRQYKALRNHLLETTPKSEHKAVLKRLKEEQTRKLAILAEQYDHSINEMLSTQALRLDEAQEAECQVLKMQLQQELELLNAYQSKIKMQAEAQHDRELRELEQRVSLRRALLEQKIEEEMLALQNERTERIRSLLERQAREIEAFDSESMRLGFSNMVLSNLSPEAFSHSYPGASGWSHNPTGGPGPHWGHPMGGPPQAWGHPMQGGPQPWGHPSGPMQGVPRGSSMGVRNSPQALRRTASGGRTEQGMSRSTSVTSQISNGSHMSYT
# [11] = molecular target: T2, Serine/threonine-protein kinase TAO1 (Homo sapiens); details: at 10 µM
# [12] = molecular target: T3, Serine/threonine-protein kinase TAO2 (Homo sapiens) (UniProt Q9UL54); details: at 1 µM
# T3 sequence (whole entry): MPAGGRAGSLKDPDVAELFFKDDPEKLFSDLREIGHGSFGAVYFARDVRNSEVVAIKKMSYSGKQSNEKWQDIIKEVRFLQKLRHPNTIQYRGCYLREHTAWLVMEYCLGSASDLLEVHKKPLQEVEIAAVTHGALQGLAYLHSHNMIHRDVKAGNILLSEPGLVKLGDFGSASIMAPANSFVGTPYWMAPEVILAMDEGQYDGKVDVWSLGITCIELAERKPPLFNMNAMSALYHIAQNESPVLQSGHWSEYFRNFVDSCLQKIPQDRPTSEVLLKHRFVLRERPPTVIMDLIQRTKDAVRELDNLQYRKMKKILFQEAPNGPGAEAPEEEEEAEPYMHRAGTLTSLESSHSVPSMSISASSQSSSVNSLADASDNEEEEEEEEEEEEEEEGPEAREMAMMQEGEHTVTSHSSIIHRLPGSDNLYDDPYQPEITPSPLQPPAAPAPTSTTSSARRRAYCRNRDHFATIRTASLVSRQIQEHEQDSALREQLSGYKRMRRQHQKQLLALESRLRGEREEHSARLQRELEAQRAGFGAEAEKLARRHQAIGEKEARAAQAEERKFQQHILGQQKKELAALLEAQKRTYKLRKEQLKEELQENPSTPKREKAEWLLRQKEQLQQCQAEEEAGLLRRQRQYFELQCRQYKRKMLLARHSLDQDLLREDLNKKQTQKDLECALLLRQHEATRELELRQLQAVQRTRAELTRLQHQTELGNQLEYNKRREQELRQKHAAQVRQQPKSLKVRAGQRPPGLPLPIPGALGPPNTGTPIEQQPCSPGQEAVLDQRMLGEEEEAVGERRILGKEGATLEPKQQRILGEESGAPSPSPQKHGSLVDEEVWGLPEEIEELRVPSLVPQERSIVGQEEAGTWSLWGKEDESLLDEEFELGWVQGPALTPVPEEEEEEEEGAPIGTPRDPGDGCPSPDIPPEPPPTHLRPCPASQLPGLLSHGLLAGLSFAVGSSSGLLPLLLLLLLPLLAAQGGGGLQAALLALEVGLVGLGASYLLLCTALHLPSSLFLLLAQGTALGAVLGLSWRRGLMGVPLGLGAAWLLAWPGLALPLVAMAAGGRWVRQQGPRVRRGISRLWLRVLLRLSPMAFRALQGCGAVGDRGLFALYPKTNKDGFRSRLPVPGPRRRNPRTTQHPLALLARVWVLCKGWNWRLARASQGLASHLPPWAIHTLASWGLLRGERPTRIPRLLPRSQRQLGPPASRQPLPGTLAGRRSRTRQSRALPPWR
# [13] = molecular target: T3, Serine/threonine-protein kinase TAO2 (Homo sapiens); details: at 10 µM
# [14] = molecular target: T4, Serine/threonine-protein kinase TAO3 (Homo sapiens) (UniProt Q9H2K8); details: at 1 µM
# T4 sequence (whole entry): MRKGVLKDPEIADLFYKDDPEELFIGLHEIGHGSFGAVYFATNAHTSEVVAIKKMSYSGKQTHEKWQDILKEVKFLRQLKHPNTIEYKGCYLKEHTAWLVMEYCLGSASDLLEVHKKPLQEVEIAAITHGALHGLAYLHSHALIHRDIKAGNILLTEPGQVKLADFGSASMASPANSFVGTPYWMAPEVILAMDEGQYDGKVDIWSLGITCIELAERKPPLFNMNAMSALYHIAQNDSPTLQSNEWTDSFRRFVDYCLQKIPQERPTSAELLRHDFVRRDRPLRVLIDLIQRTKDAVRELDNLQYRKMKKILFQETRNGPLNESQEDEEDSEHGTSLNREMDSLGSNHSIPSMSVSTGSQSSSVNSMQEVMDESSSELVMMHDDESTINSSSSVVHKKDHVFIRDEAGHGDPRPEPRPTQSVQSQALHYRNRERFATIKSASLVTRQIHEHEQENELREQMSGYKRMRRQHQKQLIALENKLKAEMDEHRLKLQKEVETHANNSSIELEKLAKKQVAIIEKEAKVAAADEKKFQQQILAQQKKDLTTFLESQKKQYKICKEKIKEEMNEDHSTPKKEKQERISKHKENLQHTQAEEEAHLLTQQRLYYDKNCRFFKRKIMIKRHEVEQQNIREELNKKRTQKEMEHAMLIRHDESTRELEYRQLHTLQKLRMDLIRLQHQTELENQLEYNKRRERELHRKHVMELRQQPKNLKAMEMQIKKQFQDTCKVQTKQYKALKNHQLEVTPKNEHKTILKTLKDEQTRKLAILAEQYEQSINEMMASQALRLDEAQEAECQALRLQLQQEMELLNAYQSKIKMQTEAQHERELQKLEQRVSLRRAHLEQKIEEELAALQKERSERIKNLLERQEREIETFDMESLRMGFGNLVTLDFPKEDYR
# [15] = molecular target: T4, Serine/threonine-protein kinase TAO3 (Homo sapiens); details: at 10 µM
# [16] = molecular target: T5, Serine/threonine-protein kinase TBK1 (Homo sapiens) (UniProt Q9UHD2); details: at 1 µM
# T5 sequence (whole entry): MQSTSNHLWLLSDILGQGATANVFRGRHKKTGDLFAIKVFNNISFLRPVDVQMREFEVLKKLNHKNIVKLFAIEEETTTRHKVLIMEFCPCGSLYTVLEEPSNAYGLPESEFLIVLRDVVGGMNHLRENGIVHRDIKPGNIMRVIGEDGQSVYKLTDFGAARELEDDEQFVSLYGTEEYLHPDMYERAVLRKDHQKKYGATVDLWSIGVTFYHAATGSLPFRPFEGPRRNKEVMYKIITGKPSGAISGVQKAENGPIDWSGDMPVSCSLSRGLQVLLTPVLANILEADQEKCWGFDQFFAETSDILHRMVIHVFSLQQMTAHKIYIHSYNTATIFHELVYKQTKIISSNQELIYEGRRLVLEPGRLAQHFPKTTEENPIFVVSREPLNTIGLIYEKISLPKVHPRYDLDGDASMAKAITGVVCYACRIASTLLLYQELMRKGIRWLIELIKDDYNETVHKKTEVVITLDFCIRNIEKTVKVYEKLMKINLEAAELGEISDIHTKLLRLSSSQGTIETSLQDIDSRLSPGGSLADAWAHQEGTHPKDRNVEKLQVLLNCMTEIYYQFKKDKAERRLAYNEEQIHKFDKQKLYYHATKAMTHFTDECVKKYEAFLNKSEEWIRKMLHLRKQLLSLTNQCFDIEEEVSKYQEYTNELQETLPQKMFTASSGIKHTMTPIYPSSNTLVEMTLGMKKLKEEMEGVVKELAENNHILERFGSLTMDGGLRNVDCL
# [17] = molecular target: Serine/threonine-protein kinase PLK2 (Homo sapiens) (UniProt Q9NYY3); details: at 1 µM
# Chain of Serine/threonine-protein kinase PLK2 (Homo sapiens) (Q9NYY3 whole entry, looked up): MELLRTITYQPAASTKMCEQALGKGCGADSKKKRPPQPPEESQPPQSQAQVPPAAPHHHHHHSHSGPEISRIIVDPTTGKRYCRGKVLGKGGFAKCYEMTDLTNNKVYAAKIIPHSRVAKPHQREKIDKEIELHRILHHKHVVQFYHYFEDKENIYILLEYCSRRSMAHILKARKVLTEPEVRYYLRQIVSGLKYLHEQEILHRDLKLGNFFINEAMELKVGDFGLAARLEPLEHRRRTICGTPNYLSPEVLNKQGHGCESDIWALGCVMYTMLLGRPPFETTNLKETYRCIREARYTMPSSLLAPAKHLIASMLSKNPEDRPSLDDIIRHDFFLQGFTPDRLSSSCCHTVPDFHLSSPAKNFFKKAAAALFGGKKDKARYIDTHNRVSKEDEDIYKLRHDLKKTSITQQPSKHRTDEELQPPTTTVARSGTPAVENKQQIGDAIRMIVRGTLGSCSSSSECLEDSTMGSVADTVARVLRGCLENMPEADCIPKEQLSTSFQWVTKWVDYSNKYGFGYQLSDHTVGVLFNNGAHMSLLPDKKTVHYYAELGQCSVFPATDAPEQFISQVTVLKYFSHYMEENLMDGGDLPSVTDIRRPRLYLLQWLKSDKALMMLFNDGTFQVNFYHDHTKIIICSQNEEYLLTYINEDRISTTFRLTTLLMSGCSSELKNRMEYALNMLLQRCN
# [18] = molecular target: Serine/threonine-protein kinase PLK2 (Homo sapiens) (UniProt Q9NYY3); details: at 10 µM
# [19] = molecular target: Tyrosine-protein kinase SYK (Homo sapiens) (UniProt P43405); details: at 10 µM
# [20] = molecular target: Tyrosine-protein kinase SYK (Homo sapiens) (UniProt P43405); details: at 1 µM
# Chain of Serine/threonine-protein kinase SIK1 (Homo sapiens) (P57059 whole entry): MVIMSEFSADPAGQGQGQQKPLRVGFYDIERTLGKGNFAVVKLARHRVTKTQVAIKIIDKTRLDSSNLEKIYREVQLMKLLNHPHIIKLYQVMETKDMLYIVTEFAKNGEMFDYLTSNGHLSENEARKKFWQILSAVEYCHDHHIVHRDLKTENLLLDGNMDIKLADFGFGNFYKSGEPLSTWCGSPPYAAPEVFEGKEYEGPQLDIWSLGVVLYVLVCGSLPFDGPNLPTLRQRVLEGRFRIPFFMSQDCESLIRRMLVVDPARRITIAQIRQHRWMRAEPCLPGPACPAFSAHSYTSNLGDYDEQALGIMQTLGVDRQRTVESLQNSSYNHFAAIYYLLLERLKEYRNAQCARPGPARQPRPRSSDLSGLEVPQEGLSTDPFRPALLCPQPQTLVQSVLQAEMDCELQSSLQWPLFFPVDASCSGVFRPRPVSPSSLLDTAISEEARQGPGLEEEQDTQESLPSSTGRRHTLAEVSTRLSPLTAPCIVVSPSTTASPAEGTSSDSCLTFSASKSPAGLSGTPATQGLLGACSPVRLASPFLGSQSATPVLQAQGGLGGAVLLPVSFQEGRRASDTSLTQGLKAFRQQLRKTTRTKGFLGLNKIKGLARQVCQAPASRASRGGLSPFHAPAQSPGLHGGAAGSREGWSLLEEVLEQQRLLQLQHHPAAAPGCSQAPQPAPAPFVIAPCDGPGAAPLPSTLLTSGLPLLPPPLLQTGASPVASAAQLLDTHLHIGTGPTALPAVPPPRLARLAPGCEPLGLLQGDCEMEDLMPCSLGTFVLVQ
# Chain of SRSF protein kinase 1 (Homo sapiens) (Q96SB4 whole entry): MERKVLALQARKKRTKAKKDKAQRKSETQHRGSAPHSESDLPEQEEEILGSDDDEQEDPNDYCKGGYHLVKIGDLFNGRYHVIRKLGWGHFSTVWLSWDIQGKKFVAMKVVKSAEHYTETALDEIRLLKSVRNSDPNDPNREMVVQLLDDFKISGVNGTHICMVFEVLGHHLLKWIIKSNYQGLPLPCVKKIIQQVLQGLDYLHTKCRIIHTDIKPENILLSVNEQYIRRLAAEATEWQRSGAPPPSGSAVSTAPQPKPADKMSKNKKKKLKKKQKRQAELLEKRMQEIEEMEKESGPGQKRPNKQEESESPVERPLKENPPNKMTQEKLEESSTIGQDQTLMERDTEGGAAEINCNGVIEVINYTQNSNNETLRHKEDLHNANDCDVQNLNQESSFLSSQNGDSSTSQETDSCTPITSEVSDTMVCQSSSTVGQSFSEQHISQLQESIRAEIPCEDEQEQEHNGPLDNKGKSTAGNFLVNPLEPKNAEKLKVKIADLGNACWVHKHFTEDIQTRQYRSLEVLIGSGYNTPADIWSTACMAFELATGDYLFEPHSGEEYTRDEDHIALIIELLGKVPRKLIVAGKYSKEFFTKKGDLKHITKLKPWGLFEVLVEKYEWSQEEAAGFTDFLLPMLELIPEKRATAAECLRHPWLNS
Structure (SMILES),residual activity [1] [%],residual activity [2] [%],residual activity [3] [%],residual activity [4] [%],residual activity [5] [%],residual activity [6] [%],residual activity [7] [%],residual activity [8] [%],residual activity [9] [%],residual activity [10] [%],residual activity [11] [%],residual activity [12] [%],residual activity [13] [%],residual activity [14] [%],residual activity [15] [%],residual activity [16] [%],residual activity [17] [%],residual activity [18] [%],residual activity [19] [%],residual activity [20] [%]
Cn1sc(=O)n(Cc2ccccc2)c1=O,83,83,91,93,76,95,88,85,79,87,85,95,91,91,91,61,,,,
O=c1cc(N2CCOCC2)oc2c1ccc1ccccc12,93,99,93,97,97,93,101,93,90,102,87,98,96,98,95,77,98,85,94,
CCN(CC)CCNC(=O)c1c(C)[nH]c(/C=C2\C(=O)Nc3ccc(Cl)cc32)c1C,5,,,98,78,33,6,4,-3,71,18,,,79,24,15,98,58,33,
CSc1nc(-c2ccc(F)cc2)c(-c2ccnc(NC(C)c3ccccc3)c2)[nH]1 (centres undefined),87,94,84,91,87,92,93,101,93,102,83,,83,,91,102,,87,75,101
Nc1ncnc2[nH]nc(Nc3ccc(F)cc3)c12,6,95,79,104,,100,94,,,107,,102,91,101,,77,102,95,97,91
CCOC(=O)c1c(C)[nH]c(/C=C2\C(=O)Nc3ccccc32)c1C,91,92,97,93,89,89,97,89,98,,,,,,,92,,,,
O=C(O)/C=C/c1cc(Br)c(Br)c(Br)c1Br,98,,,103,89,103,99,107,95,77,29,84,68,81,26,69,39,,84,108
